PMC7862700, “An all-to-all approach to the identification of sequence-specific readers for epigenetic DNA modifications on cytosine”

What was measured:
Test in all cases: DAPPL (digital affinity profiling via proximity ligation, sequencing); 10 mM Tris-HCl pH 7.5, 50 mM NaCl, 1 mM DTT, 4% glycerol, room temperature, 30 min; GST-TFs on glutathione beads, 16-mer random dsDNA library, 0.1% formaldehyde crosslink after washing; high values mean tight binding
Details in all cases: protein: recombinant; tags: N-terminal GST; dsDNA, one strand shown
ERF = target: T1, ERF (Homo sapiens, UniProt P50548 1-548)
T1 sequence: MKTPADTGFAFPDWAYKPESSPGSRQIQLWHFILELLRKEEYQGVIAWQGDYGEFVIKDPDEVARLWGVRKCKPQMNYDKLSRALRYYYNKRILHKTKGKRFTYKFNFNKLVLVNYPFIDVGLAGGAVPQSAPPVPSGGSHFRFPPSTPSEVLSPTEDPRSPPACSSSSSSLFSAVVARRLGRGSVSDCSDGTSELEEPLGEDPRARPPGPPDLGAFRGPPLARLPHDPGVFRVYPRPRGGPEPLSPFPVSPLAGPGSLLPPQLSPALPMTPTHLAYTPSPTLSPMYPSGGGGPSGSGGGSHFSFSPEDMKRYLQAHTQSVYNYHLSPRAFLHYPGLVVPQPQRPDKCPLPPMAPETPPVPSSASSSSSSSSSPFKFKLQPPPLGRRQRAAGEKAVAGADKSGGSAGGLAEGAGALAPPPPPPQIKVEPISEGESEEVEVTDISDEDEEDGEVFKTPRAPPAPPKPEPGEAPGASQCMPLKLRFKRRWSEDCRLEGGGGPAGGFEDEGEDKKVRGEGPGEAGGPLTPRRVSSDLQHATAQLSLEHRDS
Outline: (§1)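 Binding signal is given per hexamer as its read frequency for a factor divided by its frequency in the tag-only sample. GST-fused human transcription factors were expressed in yeast, captured on glutathione beads, barcoded with DNA and pooled with that sample, then incubated with 200 nmole of a 16-mer random double-stranded DNA library in Tris/NaCl/DTT/glycerol buffer for 30 min at room temperature. The pools were then washed, crosslinked, proximity-ligated, amplified by PCR and sequenced on an Illumina NextSeq500.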

ETV3L = target: T2, ETV3L (Homo sapiens, UniProt Q6ZN32 1-361)
T2 sequence: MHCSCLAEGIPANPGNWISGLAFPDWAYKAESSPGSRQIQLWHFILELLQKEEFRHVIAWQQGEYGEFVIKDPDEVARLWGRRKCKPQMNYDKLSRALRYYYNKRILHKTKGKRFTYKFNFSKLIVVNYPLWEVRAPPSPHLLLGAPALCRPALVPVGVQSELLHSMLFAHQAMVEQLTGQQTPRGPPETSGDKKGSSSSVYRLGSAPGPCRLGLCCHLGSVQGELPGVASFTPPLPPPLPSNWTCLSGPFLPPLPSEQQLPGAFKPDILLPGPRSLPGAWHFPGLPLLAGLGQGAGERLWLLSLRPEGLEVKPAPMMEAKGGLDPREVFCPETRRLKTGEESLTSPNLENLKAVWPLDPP
Outline: as §1

ETS2 = target: T3, ETS2 (Homo sapiens, UniProt P15036 1-469)
T3 sequence: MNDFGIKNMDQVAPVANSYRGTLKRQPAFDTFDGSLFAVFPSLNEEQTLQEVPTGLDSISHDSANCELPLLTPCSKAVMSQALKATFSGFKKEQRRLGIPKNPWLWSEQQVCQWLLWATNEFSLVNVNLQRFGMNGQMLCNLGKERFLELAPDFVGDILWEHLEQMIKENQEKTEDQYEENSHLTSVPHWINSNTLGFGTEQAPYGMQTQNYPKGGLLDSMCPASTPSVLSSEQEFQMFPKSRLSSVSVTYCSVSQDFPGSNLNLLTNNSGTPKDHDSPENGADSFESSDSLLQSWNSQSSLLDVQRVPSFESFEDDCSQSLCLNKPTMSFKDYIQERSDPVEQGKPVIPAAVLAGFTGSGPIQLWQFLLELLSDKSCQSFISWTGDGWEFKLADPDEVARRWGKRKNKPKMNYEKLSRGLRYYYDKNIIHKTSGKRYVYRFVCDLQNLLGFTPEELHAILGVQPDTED
Outline: as §1

SPDEF = target: T4, SPDEF (Homo sapiens, UniProt O95238 1-335)
T4 sequence: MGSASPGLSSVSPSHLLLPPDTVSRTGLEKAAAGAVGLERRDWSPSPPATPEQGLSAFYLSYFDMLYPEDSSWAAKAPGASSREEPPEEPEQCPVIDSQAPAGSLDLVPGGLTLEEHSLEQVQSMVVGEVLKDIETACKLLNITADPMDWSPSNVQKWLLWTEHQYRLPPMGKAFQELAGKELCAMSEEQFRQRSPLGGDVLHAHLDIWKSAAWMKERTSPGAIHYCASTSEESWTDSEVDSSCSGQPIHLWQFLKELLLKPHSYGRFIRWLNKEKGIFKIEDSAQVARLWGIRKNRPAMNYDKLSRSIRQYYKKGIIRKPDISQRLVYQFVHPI
Outline: as §1

ETV7 = target: T5, ETV7 (Homo sapiens, UniProt Q9Y603 1-341)
T5 sequence: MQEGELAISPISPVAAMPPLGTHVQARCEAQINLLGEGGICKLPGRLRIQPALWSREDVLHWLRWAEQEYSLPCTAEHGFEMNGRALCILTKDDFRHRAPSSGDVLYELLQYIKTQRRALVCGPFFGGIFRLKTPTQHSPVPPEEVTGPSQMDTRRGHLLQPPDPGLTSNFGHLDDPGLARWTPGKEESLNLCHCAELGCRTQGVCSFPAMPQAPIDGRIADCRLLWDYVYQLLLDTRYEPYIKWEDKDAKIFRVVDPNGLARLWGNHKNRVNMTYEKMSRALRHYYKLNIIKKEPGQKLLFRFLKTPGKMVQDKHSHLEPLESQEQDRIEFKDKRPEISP
Outline: as §1

ELF5 = target: T6, ELF5 (Homo sapiens, UniProt Q9UKW6-2 1-255)
T6 sequence: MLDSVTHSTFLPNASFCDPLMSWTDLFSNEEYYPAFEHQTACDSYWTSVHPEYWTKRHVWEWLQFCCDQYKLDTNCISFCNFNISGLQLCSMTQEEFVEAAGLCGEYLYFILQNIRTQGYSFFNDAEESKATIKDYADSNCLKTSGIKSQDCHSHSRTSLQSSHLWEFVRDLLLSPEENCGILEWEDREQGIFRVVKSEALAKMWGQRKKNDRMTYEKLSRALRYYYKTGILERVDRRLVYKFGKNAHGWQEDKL
Outline: as §1

ETV3 = target: T7, ETV3 (Homo sapiens, UniProt P41162-2 1-143)
T7 sequence: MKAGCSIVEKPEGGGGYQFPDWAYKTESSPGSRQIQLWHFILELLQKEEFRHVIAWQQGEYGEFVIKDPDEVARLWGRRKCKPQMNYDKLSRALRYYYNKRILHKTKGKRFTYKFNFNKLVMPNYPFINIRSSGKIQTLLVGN
Outline: as §1

ETV6 = ETV6 (Homo sapiens, UniProt P41212 1-452)
Outline: as §1

Chain of ETV6 (P41212 whole entry): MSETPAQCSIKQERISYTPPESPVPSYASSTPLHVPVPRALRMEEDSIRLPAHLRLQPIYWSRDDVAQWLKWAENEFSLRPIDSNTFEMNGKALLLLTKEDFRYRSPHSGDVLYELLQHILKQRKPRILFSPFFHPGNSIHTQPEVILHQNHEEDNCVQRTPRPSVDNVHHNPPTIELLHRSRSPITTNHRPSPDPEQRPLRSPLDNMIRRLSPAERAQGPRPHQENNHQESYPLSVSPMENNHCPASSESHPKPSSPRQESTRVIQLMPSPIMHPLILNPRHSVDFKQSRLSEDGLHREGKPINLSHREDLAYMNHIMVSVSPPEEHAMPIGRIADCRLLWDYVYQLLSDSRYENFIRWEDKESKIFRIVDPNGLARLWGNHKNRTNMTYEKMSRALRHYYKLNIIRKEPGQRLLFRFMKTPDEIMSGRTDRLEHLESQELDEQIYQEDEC

| Sequence | binding signal (ERF) | binding signal (ETV3L) | binding signal (ETS2) | binding signal (SPDEF) | binding signal (ETV7) | binding signal (ELF5) | binding signal (ETV3) | binding signal (ETV6) |
| --- | --- | --- | --- | --- | --- | --- | --- | --- |
| CTTGGC | 1.35 fold enrichment (6-mer frequency, TF over GST control) | 1.15 fold enrichment (6-mer frequency, TF over GST control) | 1.03 fold enrichment (6-mer frequency, TF over GST control) | 1.14 fold enrichment (6-mer frequency, TF over GST control) | 1.24 fold enrichment (6-mer frequency, TF over GST control) | 1.12 fold enrichment (6-mer frequency, TF over GST control) | 1.12 fold enrichment (6-mer frequency, TF over GST control) | 1.1 fold enrichment (6-mer frequency, TF over GST control) |
| GCCTTT | 1.29 fold enrichment (6-mer frequency, TF over GST control) | 1.27 fold enrichment (6-mer frequency, TF over GST control) | 1.14 fold enrichment (6-mer frequency, TF over GST control) | 1.15 fold enrichment (6-mer frequency, TF over GST control) | 1.18 fold enrichment (6-mer frequency, TF over GST control) | 1.3 fold enrichment (6-mer frequency, TF over GST control) | 1.33 fold enrichment (6-mer frequency, TF over GST control) | 1.38 fold enrichment (6-mer frequency, TF over GST control) |
| TGCCTG | 1.46 fold enrichment (6-mer frequency, TF over GST control) | 1.28 fold enrichment (6-mer frequency, TF over GST control) | 1.28 fold enrichment (6-mer frequency, TF over GST control) | 1.36 fold enrichment (6-mer frequency, TF over GST control) | 1.17 fold enrichment (6-mer frequency, TF over GST control) | 1.27 fold enrichment (6-mer frequency, TF over GST control) | 1.31 fold enrichment (6-mer frequency, TF over GST control) | 1.18 fold enrichment (6-mer frequency, TF over GST control) |
| TCATGC | 1.13 fold enrichment (6-mer frequency, TF over GST control) | 1.12 fold enrichment (6-mer frequency, TF over GST control) | 1.13 fold enrichment (6-mer frequency, TF over GST control) | 1.18 fold enrichment (6-mer frequency, TF over GST control) | 1.17 fold enrichment (6-mer frequency, TF over GST control) | 1.07 fold enrichment (6-mer frequency, TF over GST control) | 1.18 fold enrichment (6-mer frequency, TF over GST control) | 1.11 fold enrichment (6-mer frequency, TF over GST control) |
| GCCACT | 1.16 fold enrichment (6-mer frequency, TF over GST control) | 1.07 fold enrichment (6-mer frequency, TF over GST control) | 1.19 fold enrichment (6-mer frequency, TF over GST control) | 1.15 fold enrichment (6-mer frequency, TF over GST control) | 1.12 fold enrichment (6-mer frequency, TF over GST control) | 1.16 fold enrichment (6-mer frequency, TF over GST control) | 1.16 fold enrichment (6-mer frequency, TF over GST control) | 1.21 fold enrichment (6-mer frequency, TF over GST control) |
| CGCCGC | 1.2 fold enrichment (6-mer frequency, TF over GST control) | 1.18 fold enrichment (6-mer frequency, TF over GST control) | 1.2 fold enrichment (6-mer frequency, TF over GST control) | 1.08 fold enrichment (6-mer frequency, TF over GST control) | 1.11 fold enrichment (6-mer frequency, TF over GST control) | 1.08 fold enrichment (6-mer frequency, TF over GST control) | 1.09 fold enrichment (6-mer frequency, TF over GST control) | 1.21 fold enrichment (6-mer frequency, TF over GST control) |
| ACGTAA | 1.12 fold enrichment (6-mer frequency, TF over GST control) | 1.09 fold enrichment (6-mer frequency, TF over GST control) | 1.08 fold enrichment (6-mer frequency, TF over GST control) | 1.11 fold enrichment (6-mer frequency, TF over GST control) | 1.08 fold enrichment (6-mer frequency, TF over GST control) | 1.09 fold enrichment (6-mer frequency, TF over GST control) | 1.17 fold enrichment (6-mer frequency, TF over GST control) | 1.07 fold enrichment (6-mer frequency, TF over GST control) |
